Experimental data as given in PubChem BioAssay (NCATS).
Unmarked numbers belong to inactive results. Records with an inconclusive call do not appear. Activity calls are given as the source filed them. Calls come from the whole dose curve; as a rule, active = well fitted curve in the direction sought with a large enough effect; inconclusive = small, poorly fitted or top-dose-only effect, or another doubt; inactive = no such curve, though single readings can be large; an effect the other way counts as inactive or inconclusive.

target: Arylsulfatase A (Homo sapiens) (UniProt P15289); assay: qHTS screen for enhancers of Arylsulfatase A (ASA1): LOPAC Validation Assay (AID 720538); conditions: ASA enzyme activity, LOPAC qHTS enhancer assay; series mostly up to 57.5 µM; activity change, positive = activation: at the top concentration; for activity change, positive = activation: 0% is about no effect
How it was run: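 SV40-transformed skin fibroblasts from an MLD patient (ASA-I179S) were treated with compounds for 48h at 37 degree C, then lysed with 0.5mM pNCS final substrate for 14h at room temperature; NaOH stop, fluorescence read (Ex=525 nm; Em=598 nm).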

Arylsulfatase A (Homo sapiens), sequence (P15289 whole entry, looked up): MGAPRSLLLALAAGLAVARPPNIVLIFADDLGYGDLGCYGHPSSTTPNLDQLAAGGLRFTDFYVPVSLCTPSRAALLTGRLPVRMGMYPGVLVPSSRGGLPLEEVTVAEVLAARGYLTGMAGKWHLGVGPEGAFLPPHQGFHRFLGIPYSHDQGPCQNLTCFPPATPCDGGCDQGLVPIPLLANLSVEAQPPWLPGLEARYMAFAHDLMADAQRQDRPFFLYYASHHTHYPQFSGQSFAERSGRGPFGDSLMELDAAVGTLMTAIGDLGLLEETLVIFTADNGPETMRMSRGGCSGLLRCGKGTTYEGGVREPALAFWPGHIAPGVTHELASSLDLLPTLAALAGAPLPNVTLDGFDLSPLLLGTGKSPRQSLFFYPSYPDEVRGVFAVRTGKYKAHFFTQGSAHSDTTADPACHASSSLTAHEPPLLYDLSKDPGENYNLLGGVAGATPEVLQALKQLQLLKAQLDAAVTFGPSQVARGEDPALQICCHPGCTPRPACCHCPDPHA

Row | SMILES | activity change, positive = activation | outcome
1 | CN(C)C(=O)Oc1ccc[n+](C)c1 | -5.23% | –
2 | COCCc1ccc(OCC(O)CNC(C)C)cc1 (configuration not stated) | – | inactive
3 | NC(N)=NC(=O)Cc1c(Cl)cccc1Cl | 10.6% | –
4 | N[C@@H](COP(=O)(O)O)C(=O)O | -7.77% | –
5 | Cc1cccc(C)c1NC(=O)C(C)N (configuration not stated) | -24% | –
6 | O=C(O)CP(=O)(O)O | – | inactive
7 | CNCCC(Oc1ccccc1OC)c1ccccc1 (configuration not stated) | -74.4% | –
8 | OCCN1CCN(CCCN2c3ccccc3C=Cc3ccccc32)CC1 | 12.4% | –
9 | CC[N+](C)(C)c1cccc(O)c1 | – | inactive
10 | Cc1ccc(Cl)c(Nc2ccccc2C(=O)O)c1Cl | – | inactive
11 | CCN1CCc2nc(N)oc2CC1 | 2.21% | –
12 | CCCN(CCC)C(=O)C(CCC(=O)O)NC(=O)c1ccccc1 (configuration not stated) | – | inactive
13 | O=C(CCCN1CCC(O)(c2cccc(C(F)(F)F)c2)CC1)c1ccc(F)cc1 | -21.6% | –
14 | CN1CCN(CC(=O)N2c3ccccc3C(=O)Nc3cccnc32)CC1 | -15.9% | –
15 | CN(C)CC/C=C1\c2ccccc2COc2ccccc21 | – | inactive
16 | Fc1ccc(C(c2ccc(F)cc2)N2CCN(C/C=C/c3ccccc3)CC2)cc1 | – | inactive
17 | CCN(Cc1ccncc1)C(=O)C(CO)c1ccccc1 (configuration not stated) | -98.7% | –
18 | CC(C)NNC(=O)c1ccncc1 | – | inactive
19 | CCN(CC)CCOCCOC(=O)C1(c2ccccc2)CCCC1 | – | inactive
20 | CC1=NS(=O)(=O)c2cc(Cl)ccc2N1 | -0.953% | –
21 | CC(C)NCC(O)c1cc(O)cc(O)c1 (configuration not stated) | – | inactive; inhibitor; fitted 8.4921 uM
22 | CN/C(=C\[N+](=O)[O-])NCCSCc1ccc(CN(C)C)o1 | – | inactive
23 | CCn1nc(C(=O)O)c(=O)c2cc3c(cc21)OCO3 | 20.1% | –
24 | COc1ccc2c(c1OC)C(=O)O[C@@H]2[C@H]1c2c(cc3c(c2OC)OCO3)CCN1C | – | inactive
25 | Cc1ccc(=O)n(-c2ccccc2)c1 | -13.6% | –
26 | CCOC(=O)C1=C(C)NC(C)=C(C(=O)OC)C1c1cccc(Cl)c1Cl (configuration not stated) | -9.8% | –

tested on: not listed separately; assay: qHTS for compounds that reverse cellular toxicity of Amyloid beta (A-beta) peptide in yeast: LOPAC Validation Assay (AID 720559); conditions: yeast expressing A-beta; series mostly up to 46.1 µM; growth rescue, positive = activation: at the top concentration;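 note: plate controls were DMSO for no effect and equimolar ferric chloride plus clioquinol rescue for full effect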
How it was run: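 Yeast cells expressing toxic A-beta were combined with pinned compounds in growth medium and incubated 48 hr at 30 C. Growth was read as absorbance at 600 nm and normalized to DMSO and to an equimolar FeCl3/clioquinol positive control.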

Row | SMILES | growth rescue, positive = activation
27 | NC(N)=NC(=O)Cc1c(Cl)cccc1Cl | -1.29%
28 | N[C@@H](COP(=O)(O)O)C(=O)O | -3.26%
29 | CC(=O)[C@@]1(O)CC[C@H]2[C@@H]3CCC4=CC(=O)CC[C@]4(C)[C@H]3CC[C@@]21C | 2.34%
30 | O=C(O)CP(=O)(O)O | -2.69%
31 | CNCCC(Oc1ccccc1OC)c1ccccc1 (configuration not stated) | -0.0727%
32 | OCCN1CCN(CCCN2c3ccccc3C=Cc3ccccc32)CC1 | 7.26%
33 | Cc1ccc(Cl)c(Nc2ccccc2C(=O)O)c1Cl | -2.49%
34 | CCN1CCc2nc(N)oc2CC1 | -1.21%
35 | CCCN(CCC)C(=O)C(CCC(=O)O)NC(=O)c1ccccc1 (configuration not stated) | -3.96%
36 | O=C(CCCN1CCC(O)(c2cccc(C(F)(F)F)c2)CC1)c1ccc(F)cc1 | 5.15%
37 | COC(=O)C1=C(C)NC(C)=C(C(=O)OC(C)(C)CN(C)CCC(c2ccccc2)c2ccccc2)C1c1cccc([N+](=O)[O-])c1 (configuration not stated) | -1.68%
38 | Cc1ccc(S(=O)(=O)NC(=O)NN2CCCCCC2)cc1 | 0.364%
39 | c1cc(CN2CCCCC2)cc(OCCCNc2nc3ccccc3s2)c1 | -10.3%
40 | O=C(CCNNC(=O)c1ccncc1)NCc1ccccc1 | 11.3%
41 | CN(C)CC/C=C1\c2ccccc2COc2ccccc21 | -5.96%
42 | O=C1CC2(CCCC2)CC(=O)N1CCCCN1CCN(c2ncccn2)CC1 | -1.87%
43 | CCN(Cc1ccncc1)C(=O)C(CO)c1ccccc1 (configuration not stated) | -6.77%
44 | CN=C(NC#N)NCCSCc1nc[nH]c1C | -6.66%
45 | O=c1[nH]c(=O)n([C@H]2C[C@H](O)[C@@H](CO)O2)cc1Br | -2.37%
46 | CC(C)NNC(=O)c1ccncc1 | 0.743%
47 | CN/C(=C\[N+](=O)[O-])NCCSCc1ccc(CN(C)C)o1 | -0.483%
48 | C[C@]12CC[C@@H]3c4ccc(O)cc4C[C@@H](CCCCCCCCCS(=O)CCCC(F)(F)C(F)(F)F)[C@H]3[C@@H]1CC[C@@H]2O (some centres not stated) | 1.79%
49 | COc1ccc2c(c1OC)C(=O)O[C@@H]2[C@H]1c2c(cc3c(c2OC)OCO3)CCN1C | -0.332%
50 | Cc1ccc(=O)n(-c2ccccc2)c1 | 1.55%
51 | CCOC(=O)C1=C(C)NC(C)=C(C(=O)OC)C1c1cccc(Cl)c1Cl (configuration not stated) | -7.34%
52 | Brc1c(NC2=NCCN2)ccc2nccnc12 | 7.41%

tested on: not listed separately; assay: qHTS for Activators of Parkin Expression: LOPAC Validation Assay (NLuc Reporter) (AID 720572); conditions: Parkin promoter NanoLuc reporter cells, luminescence; series mostly up to 46.1 µM; activation: at the top concentration
How it was run: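 NLuc signal, read 10 min after reagent and following a prior FLuc read, is normalized to DMSO (0) and positive controls (100%). Cells: neuronal Parkin-promoter coincidence reporter line; compounds tested 7-point, 24 h, 37 C, 5% CO2.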

Row | SMILES | activation
53 | CC(=O)[C@@]1(O)CC[C@H]2[C@@H]3CCC4=CC(=O)CC[C@]4(C)[C@H]3CC[C@@]21C | -3.02%
54 | COC(=O)C1=C(C)NC(C)=C(C(=O)OC(C)(C)CN(C)CCC(c2ccccc2)c2ccccc2)C1c1cccc([N+](=O)[O-])c1 (configuration not stated) | -10%
55 | Cc1ccc(S(=O)(=O)NC(=O)NN2CCCCCC2)cc1 | 2.88%
56 | c1cc(CN2CCCCC2)cc(OCCCNc2nc3ccccc3s2)c1 | -9.47%
57 | O=C(CCNNC(=O)c1ccncc1)NCc1ccccc1 | -4.86%
58 | O=C1CC2(CCCC2)CC(=O)N1CCCCN1CCN(c2ncccn2)CC1 | -2.38%
59 | CN=C(NC#N)NCCSCc1nc[nH]c1C | -2.23%
60 | O=c1[nH]c(=O)n([C@H]2C[C@H](O)[C@@H](CO)O2)cc1Br | -1.4%
61 | C[C@]12CC[C@@H]3c4ccc(O)cc4C[C@@H](CCCCCCCCCS(=O)CCCC(F)(F)C(F)(F)F)[C@H]3[C@@H]1CC[C@@H]2O (some centres not stated) | -4.9%
62 | Brc1c(NC2=NCCN2)ccc2nccnc12 | 3.7%
